aSyn UTR act: Activators via SNCA 5'UTR binding, MLPCN; alpha-synuclein 5'UTR reporter, activators screen; 300,000 compounds, 7.1% hits; activity score, % (tested at 7.5 µM), hits read low; AID 1814, 2009; in the data active = activity score below about -60%
Numbers without * were called inactive. A selection follows.

SMILES	aSyn UTR act
O=C(CSc1n[nH]c(-c2ccccc2)n1)c1ccccc1	-84*
O=C1NCCN/C1=C\C(=O)c1ccc(Cl)cc1	-109*
O=C(Nc1ccc(Cl)c(Cl)c1)Nc1nccs1	-64*
O=C(Cc1nc2ccccc2[nH]c1=O)c1ccccc1	-172*
C/C(=N\NC(=S)Nc1cccc(C)c1)c1ccccc1	-100*
COc1ccc(C(=O)NCCSc2ccccc2)cc1OC	-129*
Cc1ccc2nc(-c3ccc(NC(=O)C(C)N4C(=O)c5ccccc5C4=O)cc3)sc2c1 (stereo not drawn)	-102*
Cc1[nH]n(C2=NCCS2)c(=O)c1N=Nc1cccc(C(F)(F)F)c1	67
O=C(c1ccc(Cl)cc1)N1CCCCC(Sc2nnc(-c3ccc4c(c3)OCO4)o2)C1=O (stereo not drawn)	92
CCOc1cc(CNc2ccc3c(c2)OCCO3)cc(Br)c1OCC(N)=O	-66*
CCOc1ccc(NC(=S)c2ccncc2)cc1	-110*
[O-]/[N+](=C/c1cccnc1)c1ccc(Br)cc1	-95*
Cc1nnc(SCc2nc3ccccc3s2)n1-c1ccccc1	-195*
CN1C(=O)C2C=CC1C1C(=O)N(c3ccccc3)C(=O)C21 (stereo not drawn)	-302*
CCC(=O)Nc1ccc2c(c1)ncn2-c1ccccc1	-75*
Cc1ccc2nc(/N=C(\N)NC(=O)NC3CCCCC3)nc(C)c2c1	-149*
COc1ccccc1N1CCN(C(=O)CSc2ccccc2)CC1	-82*
O=C(CCN1C(=O)/C(=C\C=C\c2ccccc2)SC1=S)Nc1ccc(C(=O)O)cc1	-69*
COc1ccc(Cn2c(SCc3ccc(C)cc3)nc3cc(OC)c(OC)cc3c2=N)cc1Cl	119
Cc1cc(=O)oc2cc(NC(=O)CCOc3ccccc3)ccc12	-82*
Cc1ccc(C(=O)Nc2cccc3cccnc23)cc1Br	-178*
CCOC(=O)c1ccc2nc3c(cc2c1)CCS3	-148*
COc1ccc(Nc2oc(-c3ccc(Cl)cc3)nc2C#N)cc1	-77*
CCOc1ccc(NC(=O)Nc2ccc3nccnc3c2)cc1	-96*
COc1cc2c(cc1OC)C(c1cccs1)N(C(=S)NC(C)C)CC2 (stereo not drawn)	-74*
SMILES	aSyn UTR act
COc1ccc(Nc2nc3ccccc3n2C)cc1	-101*
Cc1ccc(C(=O)CSc2nnc(N)s2)c(C)c1	-92*
O=C(O)c1ccc(/C=C/c2ccc3cccc(O)c3n2)cc1	-188*
COc1cc(OC)c(NC(=O)c2cccc(F)c2)cc1Cl	-64*
O=C1OC(/C(=C\Nc2cc(Cl)ccc2O)[N+](=O)[O-])c2ccccc21 (stereo not drawn)	-102*
Cc1ccc(-n2ncc3c(NCc4ccccc4)ncnc32)cc1	-189*
Cc1ccccc1OCc1nnc2c3cnn(C)c3ncn12	-187*
N/C(=N\OC(=O)c1cccc2ccccc12)c1cccc([N+](=O)[O-])c1	-123*
COc1ccc(/C=N/NC(=O)c2cccnc2)cc1COc1ccc([N+](=O)[O-])cc1	-75*
Nc1ccc2nc(N3CCOCC3)sc2c1	-69*
Cc1c(C)c2ccc(OCC(=O)c3ccccc3)cc2oc1=O	-80*
CC1(C)COCN1S(=O)(=O)c1ccc(C(=O)Nc2nnc(-c3ccc(Cl)s3)o2)cc1	92
COc1ccc(C(=O)c2ccc(CC#N)s2)cc1	-150*
CCOC(=O)c1csc(NC(=O)c2cccs2)n1	-109*
CCc1ccc(NC(=O)Nc2cnccn2)cc1	-104*
O=C(Nc1ccc(C(=O)Oc2ccccc2)c(O)c1)c1ccco1	-119*
O=S(=O)(c1ccc(Nc2ccc(-c3ccc4c(c3)OCCO4)nn2)cc1)N1CCCC1	-121*
O=C(Nc1ccccc1)c1ccc(-c2ccc([N+](=O)[O-])cc2)o1	-98*
CC(C)(C)c1nnc(NC(=O)c2ccc(Cl)nc2)s1	-126*
CCN1C(=O)/C(=C/c2nc3ccccc3c(=O)n2-c2ccccc2)c2ccccc21	-104*
Clc1ccc(Nc2nc(-c3ccncc3)cs2)cc1	-85*
Clc1nc2ccccc2cc1/C=N/Nc1nc2ccccc2[nH]1	-97*
CC(=O)Oc1ccc(-c2csc(Nc3cccc(C)n3)n2)cc1	-250*
COc1ccc(NC(=O)c2ccc3nccnc3c2)cc1	-102*
CC1c2cc3c(cc2CCN1C(=O)c1cccc(F)c1)OCCCO3 (stereo not drawn)	-69*
SMILES	aSyn UTR act
CCOC(=O)Nc1nc(-c2ccc(F)cc2F)cs1	-148*
O=C(Nc1ccc2c(c1)OCCO2)C(=O)NC1CC1	-74*
O=C1NC(=Nc2ccccc2)/C(=C/c2ccco2)S1	-65*
COC(=O)Cn1c(=NC(=O)c2cccc(OC)c2)sc2cc(OC)ccc21	-87*
NC(=O)c1cnn(-c2cc(Oc3ccccc3)ncn2)c1N	-66*
Cc1cc(-c2n[nH]c(=S)n2/N=C/C(Cl)=C/c2ccccc2)n[nH]1	-164*
N=c1oc2cc(O)ccc2cc1C(=O)Nc1ccc(F)cc1	-148*
N/C(=N\NC(=O)Nc1ccccc1)c1ccccn1	-168*
Cn1c(=N)n(CC(=O)c2ccc(F)cc2)c2ccccc21	76
COc1ccc(C2CC(=O)N(C)c3ccccc3S2)cc1OC (stereo not drawn)	-87*
COc1cc2c(cc1OC)CN(c1ncccc1[N+](=O)[O-])CC2	-88*
CCCCC(=O)N1CCCC(c2nc(-c3cccc(OC)c3)no2)C1 (stereo not drawn)	-141*
COc1cc(OC)cc(-c2cc3nc(C)cc(N4CCN(C(=O)c5ccco5)CC4)n3n2)c1	-70*
COc1cccc(OCCNc2cc(N3CCOCC3)ccc2[N+](=O)[O-])c1	-78*
Cc1cccc2c1cnn2C(=O)Nc1cc(F)ccc1F	-178*
CCCN(CCC)CCNC(=O)CCC(=O)Nc1ccc2nc(N3CCOCC3)cc(C)c2c1	-90*
Cc1nnc(SCc2ccc3c(c2)OCO3)s1	-72*
Cc1cc(C(=O)COC(=O)c2ccc(N)c([N+](=O)[O-])c2)c(C)n1Cc1ccc2c(c1)OCO2	-164*
O=C(Cc1noc2ccccc12)Nc1ccccn1	-89*
COc1ccc(N2C3=[N+](CC2(C)O)c2ccccc2CC3)cc1 (stereo not drawn)	-110*
O=C(NNC(=O)c1cccc2ccccc12)c1ccc2c(c1)OCO2	-94*
O=C(COC(=O)c1cccs1)c1ccc2c(c1)OCCO2	-176*
Cc1ccc(-c2nnc(/C=C/c3ccccc3)o2)cc1	-136*
CC(=O)N(O)CCCCCNC(=O)CCC(=O)N(O)CCCCCNC(=O)CCC(=O)N(O)CCCCCN	75
CC1CCCN(c2nc3ccsc3c(=O)s2)C1 (stereo not drawn)	-148*
SMILES	aSyn UTR act
CS(=O)(=O)Oc1ccc2c(c1)O/C(=C\C=C\c1ccccc1)C2=O	-81*
O=C(/C=C/c1ccco1)Nc1ccccc1C(=O)O	-117*
Cc1ccc(C(=O)OCC(=O)c2cc(C)n(CC3CCCO3)c2C)cc1 (stereo not drawn)	-161*
N#C/C(=C(/O)CSc1ccccn1)c1nc2ccccc2s1	-62*
Cc1cccc(N/N=C/c2ccc(C)s2)c1	-180*
CCCN(CCC)c1ncnc2c1cnn2-c1ccc(OC)cc1	-77*
O=C(Nc1ccc(C2SCCS2)cc1)c1ccccc1	-88*
CCCOc1ccc(/C=N/Nc2ccc(C(=O)O)cc2)c(OCCC)c1	-109*
Brc1ccc(-c2nnc(Cc3ccccc3)o2)cc1	-169*
CS(=O)(=O)Nc1ccc(C(=O)Nc2ccc3c(c2)OCCO3)cc1	-169*

High-throughput results deposited in PubChem BioAssay by Broad Institute.
